From PubChem BioAssay
HPGD inh: qHTS Assay for Inhibitors of HPGD (15-Hydroxyprostaglandin Dehydrogenase) | 15-hydroxyprostaglandin dehydrogenase [NAD(+)] (Homo sapiens), P15428 | purified HPGD, NADH fluorescence kinetic, PGE2 substrate | Potency, µM, for inactives: top-dose activity change, negative = inhibition, usual class: inhibitors | 150,000 compounds, 4.3% hits | AID 894, 2007
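20 nM HPGD preincubated 15 min at room temperature with compound in 50 mM Tris-HCl pH 8, 0.01% Tween 20. Started with 1 mM NAD+ and 30 uM prostaglandin E2; NADH fluorescence (360/450 nm) read 5 times over 30-s intervals, last minus first.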
JMJD2E inh: qHTS Assay for Inhibitors of Human Jumonji Domain Containing 2E (JMJD2E). Lysine-specific demethylase 4E (Homo sapiens), B2RXH2. JMJD2E catalytic domain, FDH-coupled NADH fluorescence (FDH is formaldehyde dehydrogenase). Potency, µM (series often up to 57.1 µM), for the others: at the highest dose activity change, negative = inhibition, hits mostly inhibitors. 230,000 compounds, 1.6% hits. AID 2147, 2009;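 also: 0% = wells with enzyme and -100% = buffer wells without enzyme; nearly all actives have a fitted effect of over 50% in size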
Target sequence (B2RXH2 1-337 limits assumed): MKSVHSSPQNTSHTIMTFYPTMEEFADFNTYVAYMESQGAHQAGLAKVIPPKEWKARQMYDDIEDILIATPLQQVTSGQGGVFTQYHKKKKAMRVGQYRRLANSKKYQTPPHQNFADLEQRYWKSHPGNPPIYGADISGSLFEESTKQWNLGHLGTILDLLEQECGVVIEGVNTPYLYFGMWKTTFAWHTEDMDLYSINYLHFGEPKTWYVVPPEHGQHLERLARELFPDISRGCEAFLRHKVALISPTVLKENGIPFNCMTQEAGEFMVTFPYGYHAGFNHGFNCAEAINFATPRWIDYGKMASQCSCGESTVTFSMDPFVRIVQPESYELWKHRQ
Tau ThT inhib: qHTS for Inhibitors of Tau Fibril Formation, Thioflavin T Binding; recombinant tau K18 P301L, heparin-induced fibrillization, ThT fluorescence; Potency, µM (top dose mostly 57.4 µM), for inactives: at the highest dose activity, negative = inhibition, usual class: inhibitors; 270,000 compounds, 2.1% hits; Microtubule-associated protein tau (Homo sapiens), P10636; AID 1460, 2008; active = well fitted curve in the direction sought with a large enough effect; inconclusive = small, poorly fitted or top-dose-only effect, or another doubt; inactive = no such curve, though single readings can be large; an effect the other way counts as inactive or inconclusive; also: nearly all actives have a fitted effect of over 55% in size
Target sequence (P10636 561-689 P618L limits assumed): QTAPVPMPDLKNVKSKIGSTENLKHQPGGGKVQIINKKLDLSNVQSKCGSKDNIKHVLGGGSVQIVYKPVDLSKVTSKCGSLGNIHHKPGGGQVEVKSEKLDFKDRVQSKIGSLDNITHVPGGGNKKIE
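In this qHTS, human K18 P301L tau is incubated with compound and heparin for 6 hr at 37 C, and Thioflavin T fluorescence then reports fibril load.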
ALDH1A1 inh: qHTS Assay for Inhibitors of Aldehyde Dehydrogenase 1 (ALDH1A1) | 220,000 compounds, 7.3% hits | AID 1030, 2008 | Purified ALDH1A1, NADH fluorescence, propionaldehyde substrate | Aldehyde dehydrogenase 1A1 (Homo sapiens), P00352 | Potency, µM (highest dose often 75.3 µM), for the others: at the top dose activity, negative = inhibition, usual class: inhibitors;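 also: plate controls were no enzyme wells and a reference inhibitor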
Tau fluor counter: Counterscreen qHTS for Inhibitors of Tau Fibril Formation, Fluorescence Polarization | tau K18 P301L (four-repeat tau fragment) Alexa594 fluorescence, heparin fibrillization | Potency, µM (series often up to 57.7 µM), without a hit: at the top dose activity change, negative = decrease | 280,000 compounds, 0.93% hits; active = well fitted curve in the direction sought with a large enough effect; inconclusive = small, poorly fitted or top-dose-only effect, or another doubt; inactive = no such curve, though single readings can be large; an effect the other way counts as inactive or inconclusive; also: nearly all actives have a fitted effect of over 55% in size
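Human K18 P301L tau (15 uM unlabeled plus 0.24 uM Alexa 594-labeled, final) in 100 mM sodium acetate pH 7 was mixed with compound and 20 uM heparin and incubated 6 hr at 37 C.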
Tau FP inhib: qHTS for Inhibitors of Tau Fibril Formation, Fluorescence Polarization; 280,000 compounds, 0.39% hits; K18 P301L tau heparin fibrillization, Alexa594 FP, 6 h; Microtubule-associated protein tau (Homo sapiens), P10636; Potency, µM (titrated, usually from 57.7 µM), for the others: at the highest dose activity, negative = inhibition, actives largely listed as inhibitors; active = well fitted curve in the direction sought with a large enough effect; inconclusive = small, poorly fitted or top-dose-only effect, or another doubt; inactive = no such curve, though single readings can be large; an effect the other way counts as inactive or inconclusive; also: nearly all actives have a fitted effect of over 55% in size
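Steps: dispense K18 P301L tau (15 uM plus 0.24 uM Alexa 594 tracer, final) in pH 7 sodium acetate; add compound; add heparin (20 uM final); incubate 6 hr, 37 C; add ThT (30 uM final); after 1 hr ambient, read FP.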
* = called active by the depositor; ? = inconclusive; · = not tested or not shown; [ ] = another dose, or the depositor's remark. Rows were chosen to be rich in hits. Some 9.9% of all compounds tested hit in one or more screens of this group. Unless noted, calls follow the shape of the dose curve; as a rule, active = well fitted inhibition curve with a large enough effect (not every such curve was filed as active); inconclusive = small, poorly fitted or top-dose-only effect, or another doubt; inactive = no such curve, though single readings can be large or run the other way. Unless noted, % is scaled to controls: 0 for no effect and ±100 for the full control effect; potency is read from the fitted curve at half-maximal effect.

SMILES	HPGD inh	JMJD2E inh	Tau ThT inhib	ALDH1A1 inh	Tau fluor counter	Tau FP inhib
Cc1sc2nc(C3CC3)nc(N3CCN(S(=O)(=O)c4ccc(F)cc4)CC3)c2c1C	-10%	-8%	-1%	-7%	-4%	-7%
CCOC(=O)c1c(NC(=O)C2=C(C)NC(=S)NC2c2ccc(F)cc2)sc(C)c1C (stereo not given)	?	?	-6%	14µM*	-12%	1%
CCCCc1ccc(-c2nc(-c3ccncc3)no2)cc1	-12%	4%	?	6.3µM*	-3%	5%
Cc1ccc(Nc2nnc(-c3ccc4c(c3)OCO4)o2)c(C)c1	?	?	?	19µM*	-10%	2%
COc1ccc(CCNCC(=O)Nc2ccc(C)c(S(=O)(=O)N(C)C)c2)cc1OC	·	?	-4%	16µM*	-4%	-4%
O[C@]1(c2ccccc2)c2ccccc2NC2=NCCN21	2%	·	·	15%[13.5 µM]	·	·
CCn1c(SCC(N)=O)nnc1-c1ccc(S(=O)(=O)N2CCN(C)CC2)cc1	-13%	?	-9%	?	0%	-4%
NC(=S)n1[nH]c(-c2ccc([N+](=O)[O-])cc2)c(N=Nc2ccc(Cl)cc2)c1=O	·	-5%	4µM*	?	?	9%
O=S(=O)(/C=C/c1ccccc1)NCc1ccccc1Cl	-10%	3%	9%	6%	4%	1%
OC[C@H]1NC[C@H](O)[C@@H](O)[C@H]1O	-11%	14%	-2%	-13%	-3%	-2%
CN(CC(=O)N1CCCCC1)S(=O)(=O)c1cccc2cccnc12	16µM*	2%	-2%	?	1%	-14%
Cc1oc(-c2cc3c(cc2Cl)OCO3)nc1CN1CCCC(C(=O)N2CCOCC2)C1 (stereo not given)	·	8%	4%	1µM*	-4%	-8%[2.34 µM]
CN(C)c1ccc(/C=N/N=C2/NC(=O)/C(=C/c3ccc([N+](=O)[O-])cc3)S2)cc1	-25%	-6%	?	25µM*	-27%	-2%
CCCCn1c(NC(=O)c2ccccc2)c(C#N)c2nc3ccccc3nc21	·	?	-2%	6%	-13%	-6%
Clc1ccc(OCCCc2nc(-c3cccnc3)no2)c(Cl)c1	·	-19%	-8%	4%	-15%	-8%
COc1cc(C(=O)N2CCC(NC(=O)C(Cc3ccc(C)cc3)NC(C)=O)CC2)cc(OC)c1OC (stereo not given)	-5%	7%	-4%	6%	2%	0%
CCOC(=O)Cc1csc(SCC(=O)Nc2sc3c(c2C(N)=O)CCC3)n1	18µM*	?	-17%	?	-13%	3%
Cc1ccc(-c2nc(NCc3ccc(F)cc3)n(S(C)(=O)=O)n2)cc1	·	-12%	-7%	-1%	?	?
CCN(CC)C(=O)C(=O)N/N=C/c1ccc(C(=O)OC)cc1	-4%	5%	-7%	4%	1%	2%
CN(Cc1ccccc1)C(=O)C1CCN(S(=O)(=O)c2cc([N+](=O)[O-])ccc2Cl)CC1	·	-4%	-14%	6.3µM*	-21%	6%
CCC(C)n1cnc2c(c1=O)c1nc3ccccc3nc1n2Cc1ccccc1OC (stereo not given)	-25%	-11%	-2%	?	3%	-10%
Cc1ccc(NC(=S)Nc2cccc3cnccc23)cc1	·	?	?	13µM*	-14%	?
COc1ccccc1NS(=O)(=O)c1cc(NC(=O)c2ccc(Cl)nc2)ccc1Cl	-25%	?	15%	25µM*	22µM*[quencher]	25µM*
